Data on 19 compounds can be found in PubChem BioAssay (NCATS).

Assay [1] is described as follows: Drug repurposing screens with cells derived from glioblastoma tumor samples (AID 1345199). Further: nearly all actives have a fitted effect of over 40% in size. Further: potency means the concentration at half of the fitted maximal effect. On activity, negative = cell killing: on the % scale 0 is the no-effect control and ±100 the full control effect. The note with it: GBM patient neurospheres viability, ATP luminescence, 48 h. The method in brief:
(§1)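 Primary testing used CD133+ neurospheres from four GBM patients, seven concentrations, 48 h exposure and ATP-based viability; confirmation added three slower-growing patient lines.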

The test system of assay [2] is astro (control astrocytes). The description is as above. Conditions: viability, ATP luminescence, 48 h; series mostly up to 45.9 µM. The method in brief: as §1
The target in assay [3] is Nuclear receptor subfamily 1 group I member 2 (Rattus norvegicus) (UniProt Q9R1A7). As to the kind of experiment: qHTS assay for small molecule activators of the rat pregnane X receptor (rPXR) signaling pathway (AID 651751; call rule not given here; further: 0% is about no effect). The note with it: rPXR reporter cells, luciferase (One-Glo), 24 h. A general note: In qHTS, concentration-response curves come from the screen itself.
Sequence of Nuclear receptor subfamily 1 group I member 2 (Rattus norvegicus) (Q9R1A7 whole entry, looked up): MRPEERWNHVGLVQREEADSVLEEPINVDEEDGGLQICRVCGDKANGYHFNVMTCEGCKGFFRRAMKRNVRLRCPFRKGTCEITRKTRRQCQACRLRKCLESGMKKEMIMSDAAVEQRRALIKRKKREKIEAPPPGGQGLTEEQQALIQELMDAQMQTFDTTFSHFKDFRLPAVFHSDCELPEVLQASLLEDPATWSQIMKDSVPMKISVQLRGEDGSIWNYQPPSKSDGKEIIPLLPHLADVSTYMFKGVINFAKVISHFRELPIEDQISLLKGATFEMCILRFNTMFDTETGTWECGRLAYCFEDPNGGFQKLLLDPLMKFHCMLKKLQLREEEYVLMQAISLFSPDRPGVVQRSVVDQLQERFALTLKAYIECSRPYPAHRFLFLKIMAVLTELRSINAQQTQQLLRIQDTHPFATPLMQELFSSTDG

Assay [4] is described as follows: qHTS assay for small molecule activators of the human pregnane X receptor (PXR) signaling pathway (AID 720659; call rule not given here; further: 0% is about no effect). Conditions: DPX-2 HepG2 CYP3A4-luciferase, 24 h; series mostly up to 92.3 µM.
The nature of assay [5]: qHTS assay to identify inhibitors of the type 1 interferon - major histocompatibility complex class I in skeletal muscle: Counter screen cell viability and HiBit confirmation (AID 1347412). Further: on the % scale 0 is the no-effect control and ±100 the full control effect; nearly all actives have a fitted effect of over 60% in size. The note with it: iHSKM muscle cells + IFN-b, HiBiT or CellTiter-Glo, 24 h; Potency: HiBiT; Viability, at 45.9 µM (top of the series). The method in brief: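 Human myoblast knock-in line, 4.0 ng/ml IFN-beta stimulation, 24 h compound treatment. Endpoints: HiBiT lytic luminescence (HLA-B level) and CellTiter Glo (ATP). Dosing 12 concentrations, 3-fold steps, 46 uM highest final.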

The mark [6] stands for this setting: at 45.9 µM (top of the series), tumour line B.
The mark [7] stands for this setting: at 45.9 µM (top of the series), tumour line D.
Setting [8] is: at 46.1 µM (top of the series), tumour line C.

Several values for one entry are separate records, joined by “and”; a condition that tells them apart may be missing. Identical values can stand only once. A number with no mark means an inactive call. Results filed as inconclusive are left out. Activity calls are given as the source filed them. Unless noted, the call rests on the fitted dose curve; in most records, active means well fitted curve in the direction sought with a large enough effect; inconclusive means small, poorly fitted or top-dose-only effect, or another doubt; inactive means no such curve, though single readings can be large; an effect the other way counts as inactive or inconclusive.

On to `Cc1ncc(CO)c(CO)c1O`, for which the activity, negative = cell killing in assay [1] (setting [6]) was 0.285%; in assay [1] (setting [7]) it was -6.71%; in assay [1] (setting [8]), 3.74%. Further, the Potency entry in assay [2] is “inactive”. The max response in assay [3] is -2.11%. The compound was called inactive in assay [4].
Turning to `COc1cc(C=O)ccc1O`, the activity, negative = cell killing is -12.2% in assay [1] (setting [6]), 2.3% in assay [1] (setting [7]) and -15.5% in assay [1] (setting [8]). Further, in assay [2], the Potency entry is “inactive”. Moreover, the max response in assay [3] is 1.03% and -2.41%. In addition, the outcome in assay [4] was inactive.
`O=C(O)[C@@H](O)[C@H](O)[C@H](O)[C@@H](O)C(=O)O`: the activity, negative = cell killing in assay [1] (setting [6]) was -15.2%; in assay [1] (setting [7]), 6.93%; in assay [1] (setting [8]), -6.4%. Further, in assay [2], the Potency result was “inactive”.
`COC(=O)C1=C(C)NC(COC(N)=O)=C(C(=O)OC(C)C)C1c1cccc(Cl)c1Cl` (stereo unspecified): the activity, negative = cell killing in assay [1] (setting [6]) is 0.976%. Besides, the Potency in assay [1] (tumour line A) was 8.91 µM (active); in assay [1] (tumour line D), 12.6 µM (active). The Potency result in assay [5] was “inactive”.
Regarding `O=C(O)CCC(=O)OC[C@@H](NC(=O)C(Cl)Cl)[C@H](O)c1ccc([N+](=O)[O-])cc1`, the activity, negative = cell killing in assay [1] (setting [6]) is -13.2%; in assay [1] (setting [7]), -13.5%; in assay [1] (setting [8]), -13.1%. For the same compound, the Potency result in assay [2] is “inactive”.
Turning to `CCCCC(=O)OCC(=O)[C@H]1[C@H](C)C[C@H]2[C@@H]3C[C@H](F)C4=CC(=O)C=C[C@]4(C)[C@@]3(F)[C@@H](O)C[C@@]21C`, the activity, negative = cell killing in assay [1] (setting [6]) was -0.839%; in assay [1] (setting [7]), -9.99%; in assay [1] (setting [8]), 14.8%. The Potency result in assay [2] and in assay [5] was “inactive” in each case.
As to `O=C(O)/C=C(\CC(=O)O)C(=O)O`, the activity, negative = cell killing in assay [1] (setting [6]) is -11.5%; in assay [1] (setting [7]) it was -18%. In addition, the Potency in assay [1] (tumour line A) was 20 µM (active). For the same compound, the Potency result in assay [2] was “inactive”.
On to `CCOC(=O)Cn1cccc1-c1nc(-c2ccc(OC)cc2)c(-c2ccc(OC)cc2)s1`, for which the Potency entry in assay [2] was “inactive”.
Regarding `C[C@H](CN1CCCC1)C(=O)c1ccc(C(F)(F)F)cc1`, the activity, negative = cell killing in assay [1] (setting [6]) was -26.9%; in assay [1] (setting [8]), -22.1%. Besides, the Potency result in assay [2] is “inactive”.
For the compound `CO[C@@H]1[C@@H](O[C@@H]2O[C@H](C)[C@@H](O[C@H]3C[C@@](C)(O)[C@@H](O)[C@H](C)O3)[C@H](N(C)C)[C@H]2O)[C@@H](CC=O)C[C@@H](C)[C@@H](O[C@@H]2CC[C@H](N(C)C)[C@@H](C)O2)/C=C/C=C/C[C@@H](C)OC(=O)C[C@H]1OC(C)=O`, in assay [1] (setting [6]), the activity, negative = cell killing was -18.6%. In assay [1] (tumour line A), the Potency was 15.8 µM (active). In addition, the Potency entry in assay [2] is “inactive”.
Regarding `CCOC(=O)[C@H](CCc1ccccc1)N[C@@H](C)C(=O)N(CC(=O)O)C1Cc2ccccc2C1`, the activity, negative = cell killing is -1.19% in assay [1] (setting [6]), -9.08% in assay [1] (setting [7]) and 19.3% in assay [1] (setting [8]). The Potency entry in assay [2] was “inactive”.
As to `Oc1ccccc1`, the results for the activity, negative = cell killing in assay [1] (setting [6]), in assay [1] (setting [7]) and in assay [1] (setting [8]) were 8.9%, -14.6% and -15.8%, respectively. Besides, the Potency result in assay [2] was “inactive”. For the same compound, in assay [3], the max response was -2.24% and -1.02% and -2.45%. Moreover, the outcome in assay [4] was inactive.
Consider `Cc1ccccc1N1CCN(CCc2nnc3n2CCCC3)CC1`, for which the activity, negative = cell killing was -2% in assay [1] (setting [6]) and 19.6% in assay [1] (setting [8]). Moreover, the Potency entry in assay [2] was “inactive”.
Regarding `NC(=O)COCCN1CCN(C(c2ccccc2)c2ccc(Cl)cc2)CC1` (stereo unspecified), the activity, negative = cell killing in assay [1] (setting [6]) is -14%. For the same compound, the Potency in assay [1] (tumour line A) was 5.01 µM (active). Further, in assay [2], the Potency entry was “inactive”.
In the case of `CC(=O)OCC(=O)[C@@]1(O)[C@H](OC(C)=O)C[C@H]2[C@@H]3CCC4=CC(=O)C=C[C@]4(C)[C@@]3(F)[C@@H](O)C[C@@]21C`, the Potency entry in assay [2] is “inactive”.
Consider `Nc1cccc2c(N)cccc12`, for which the activity, negative = cell killing in assay [1] (at 99.2 µM (top of the series), tumour line C) was -15.4%. Also, the Potency in assay [1] (tumour line A) is 15.8 µM (active). Further, the Potency entry in assay [2] was “inactive”. Also, the max response in assay [3] was -7.42% and 6.55%.
Consider `CN1CCC(N(Cc2cccs2)c2ccccc2)CC1`, for which the activity, negative = cell killing in assay [1] (setting [6]) was -22.4%. Further, the Potency in assay [1] (tumour line A) is 10 µM (active). In addition, in assay [2], the Potency entry is “inactive”.
In the case of `CC1(C)S[C@@H]2[C@H](NC(=O)C(c3ccccc3)S(=O)(=O)O)C(=O)N2[C@H]1C(=O)O` (stereo partly specified), the activity, negative = cell killing in assay [1] (setting [6]) was -7.89%; in assay [1] (setting [7]), -16.5%; in assay [1] (setting [8]) it was 4.53%. Also, in assay [2], the Potency entry is “inactive”.
For `c1ccc(C(O[C@H]2CCCN(CCc3ccc4c(c3)OCO4)C2)c2ccccc2)cc1`, the activity, negative = cell killing in assay [1] (setting [6]) was -23.2%. In addition, the Potency in assay [1] (tumour line A) is 11.2 µM (active). Moreover, the Potency entry in assay [2] is “inactive”.
